Screening results as filed in PubChem.
Most compounds without a hit are left out; they make up all but 2.5% or so of the library.
POLH inh: DNA polymerase eta (human) inhibition; Q9Y253; recombinant Pol eta, fluorescent DNA replication assay; Potency, µM (titrated, usually from 114 µM), without a hit: at the highest dose activity change, negative = inhibition, actives largely listed as inhibitors; 390,000 compounds, 1.2% hits; AID 588591; further: on the % scale 0 is the no-effect control and ±100 the full control effect
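Fluorescent replication assay: 50 nM final substrate added after a 15 min room-temperature compound preincubation with 10 nM enzyme. Signal taken at 0 min and again at 10 min.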
WRN inhibitor: blocks human WRN helicase. Q14191. WRN helicase unwinding, fluorescent forked duplex, kinetic. Potency, µM (doses to about 114 µM), for inactives: at the top dose activity change, negative = inhibition, usual class: inhibitors. 360,000 compounds, 0.46% hits. AID 651768; further: on the % scale 0 is the no-effect control and ±100 the full control effect; nearly all actives have a fitted effect of over 55% in size
Target sequence (Q14191 whole entry, looked up): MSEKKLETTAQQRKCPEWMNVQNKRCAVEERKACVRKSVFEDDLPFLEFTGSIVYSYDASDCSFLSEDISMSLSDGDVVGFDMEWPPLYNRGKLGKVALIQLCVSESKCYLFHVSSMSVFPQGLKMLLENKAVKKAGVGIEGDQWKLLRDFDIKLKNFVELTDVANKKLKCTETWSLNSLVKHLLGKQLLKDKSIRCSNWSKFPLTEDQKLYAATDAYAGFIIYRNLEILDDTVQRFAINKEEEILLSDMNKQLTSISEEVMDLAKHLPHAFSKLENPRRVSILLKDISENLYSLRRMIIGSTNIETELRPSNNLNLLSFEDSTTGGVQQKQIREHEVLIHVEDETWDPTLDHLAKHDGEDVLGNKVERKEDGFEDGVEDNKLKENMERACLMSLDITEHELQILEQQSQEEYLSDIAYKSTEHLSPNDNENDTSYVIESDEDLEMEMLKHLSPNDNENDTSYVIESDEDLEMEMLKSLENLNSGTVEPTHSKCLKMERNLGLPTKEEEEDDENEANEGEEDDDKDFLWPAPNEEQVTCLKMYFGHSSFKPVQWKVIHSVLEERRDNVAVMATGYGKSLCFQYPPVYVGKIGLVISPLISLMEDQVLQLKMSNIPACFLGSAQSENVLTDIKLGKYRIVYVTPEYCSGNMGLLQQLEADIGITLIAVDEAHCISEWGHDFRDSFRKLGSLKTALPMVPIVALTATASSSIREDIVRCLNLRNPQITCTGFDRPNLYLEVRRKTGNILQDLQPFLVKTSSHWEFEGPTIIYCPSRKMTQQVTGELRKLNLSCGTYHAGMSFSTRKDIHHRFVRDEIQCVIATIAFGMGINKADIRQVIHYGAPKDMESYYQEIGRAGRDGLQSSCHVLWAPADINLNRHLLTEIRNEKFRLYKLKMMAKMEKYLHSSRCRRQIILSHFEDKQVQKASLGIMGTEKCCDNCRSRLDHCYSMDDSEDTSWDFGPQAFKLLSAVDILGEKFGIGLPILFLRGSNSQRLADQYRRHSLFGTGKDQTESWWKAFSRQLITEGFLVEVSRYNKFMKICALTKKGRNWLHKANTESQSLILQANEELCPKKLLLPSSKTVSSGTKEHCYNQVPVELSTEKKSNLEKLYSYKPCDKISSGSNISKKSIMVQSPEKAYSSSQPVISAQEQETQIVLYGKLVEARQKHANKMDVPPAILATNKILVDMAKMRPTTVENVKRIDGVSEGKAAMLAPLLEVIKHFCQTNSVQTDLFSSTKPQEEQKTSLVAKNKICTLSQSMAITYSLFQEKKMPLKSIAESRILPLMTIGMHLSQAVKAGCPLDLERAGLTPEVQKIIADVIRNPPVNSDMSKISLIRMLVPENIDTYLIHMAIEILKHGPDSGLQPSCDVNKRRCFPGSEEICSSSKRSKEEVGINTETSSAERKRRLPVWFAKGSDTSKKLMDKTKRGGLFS
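Primary qHTS, 1536-well format. 20 nM WRN + compound, 15 min RT; start with 100 nM forked fluorophore/quencher duplex, 2 mM ATP (final); kinetic read ex 525/em 598 nm.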
Pol iota inh: DNA polymerase iota (human) inhibition | Potency, µM (highest dose often 115 µM), without a hit: at the highest dose activity, negative = inhibition, usual class: inhibitors | Q9UNA4 | Pol iota fluorescent replication assay, 10 min | 390,000 compounds, 1% hits
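Pol iota at 10 nM preincubated 15 min with compounds at room temperature; reaction started with fluorescent substrate, 50 nM final. Fluorescence read kinetically at 0 and 10 min; buffer-only wells as negative control.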
POLK inh: inhibitors of human DNA polymerase kappa. 400,000 compounds, 0.53% hits. purified Pol kappa, fluorescent DNA synthesis assay, 10 min. Potency, µM (highest dose often 107 µM), for the others: top-dose activity, negative = inhibition, actives largely listed as inhibitors. AID 588579; further: on the % scale 0 is the no-effect control and ±100 the full control effect
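First, compounds were pin-transferred onto 10 nM Pol kappa. After 15 min at room temperature, substrate was added to 50 nM final. Fluorescence was then measured kinetically at 0 and 10 min.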
POLB inh: inhibitors of human DNA polymerase beta. P06746. Pol beta primer extension/strand displacement, fluorescence kinetic. Potency, µM (series often up to 114 µM), for the others: at the highest dose activity change, negative = inhibition, actives largely listed as inhibitors. 340,000 compounds, 1.3% hits. AID 485314; further: on the % scale 0 is the no-effect control and ±100 the full control effect
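Homogeneous kinetic assay of primer extension and strand displacement by 10 nM Pol beta, preincubated 15 min at room temperature with compound before 50 nM substrate (final) was added. Read at 0 and 10 min; four-parameter Hill fit.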
L3MBTL1 inh: L3MBTL1 (human) inhibition | Q9Y468 | AlphaScreen L3MBTL1–H3K9me1 peptide binding | Potency, µM (series often up to 57.1 µM), for inactives: top-dose activity, negative = inhibition, usual class: inhibitors | 230,000 compounds, 0.66% hits; further: on the % scale 0 is the no-effect control and ±100 the full control effect; nearly all actives have a fitted effect of over 60% in size
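First, the protein-peptide complex forms for 30 min at room temperature (L3MBTL1 50 nM, biotinylated H3K9me1 peptide 75 nM). Next, compounds are pin-transferred and incubated 30 min. Finally, AlphaScreen beads are added and read after 30 min.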
* marks the source's active call; other numbers are inactive results; ? = inconclusive; . = no result given; [ ] = dose if it differs, or a comment. The call rests on the fitted dose curve; in most records, active means well fitted curve in the direction sought with a large enough effect; inconclusive means small, poorly fitted or top-dose-only effect, or another doubt; inactive means no such curve, though single readings can be large; an effect the other way counts as inactive or inconclusive. Potency means the concentration at half of the fitted maximal effect.

SMILES | POLH inh | WRN inhibitor | Pol iota inh | POLK inh | POLB inh | L3MBTL1 inh
Cc1nc2c(C(=O)NCCc3ccccc3)c[nH]n2c(=O)c1Cc1ccc(F)cc1Cl | -30% | . | ? | -22% | 79µM* | .
CCOC(=O)C1=C(CS(=O)(=O)c2ccc(C)c(C)c2)NC(=O)NC1c1ccc(O)cc1 (stereo not given) | -19% | -2% | 31% | -12% | 26% | .
CC1(C)Cc2c(C#N)c(NCCc3ccccc3)nc(-c3ccco3)c2CO1 | 89µM* | -19%[57.1 µM] | 79µM* | -2% | 16% | 4%
O=C1N(Cc2ccccc2)CC2(Br)COCOC12O (stereo not given) | 2% | 18µM* | -4% | -8% | . | .
CC(NC(=O)c1cc2cc(Br)ccc2oc1=N)c1ccccc1 (stereo not given) | -7% | -33% | 14% | 0% | 30% | .
O=C(O)c1cccc2[nH]c(C(F)(F)F)nc12 | -6% | 5% | -12% | 2% | 5% | 9%
O=C(CSc1nnc(NC(=O)c2ccccc2Cl)s1)Nc1ccc2c(c1)oc1ccccc12 | . | . | . | . | 32µM* | -2%
O=C(O)CSc1nnc(COc2cccc3cccnc23)n1-c1cccc(C(F)(F)F)c1 | -13% | -10% | -12% | 6% | -11% | -2%
CC(=O)Nc1ccc(NC(=O)c2ccc(-c3ccc([N+](=O)[O-])cc3)o2)cc1 | -5% | 8% | ? | 2% | 3% | .
Cc1ccc(N2C(=O)c3ccccc3C2=O)cc1 | -6% | -5% | 65% | 3% | 29% | .
Cc1ccc(CCNC(=O)c2cc3cc4cc(C)ccc4nc3s2)cc1 | -10% | . | 30% | 3%[60.1 µM] | ? | .
CCNc1nc(NCC)nc(OCCOC(=O)COc2ccc(Cl)cc2Cl)n1 | -21% | -13% | -10% | -15% | -26% | 1%
O=C(Nc1nccs1)c1cc(-c2ccccn2)nc2c(Cl)cccc12 | ? | 4% | 25µM* | -34% | ? | .
Brc1ccc(-c2nn3c(-c4ccccn4)nnc3s2)o1 | 79µM* | ? | ? | ? | 22µM* | ?
COc1ccc(C(=O)c2sc(Nc3cc(Cl)ccc3C)nc2N)cc1OC | -16% | . | ? | -17% | 28µM* | .
O=[N+]([O-])c1ccc(Cl)c(-c2ccc(/C=N/n3cnnc3)o2)c1 | ? | ? | ? | ? | 25µM* | .
Cc1ccc(/C=N/NC(=O)c2nc3nc(C)cc(C)n3n2)cc1 | -19% | -29% | 2% | -4% | 37% | 5%
C/C(CC(=O)N1CCCC1)=N\NC(=O)c1cc2ccccc2cc1O | -8% | -4% | 79µM* | ? | -74% | -29%
S=C(Nc1ccc(N2CCOCC2)cc1)Nc1ccc2nc(-c3ccco3)c(-c3ccco3)nc2c1 | ? | -35%[11.6 µM] | 2µM* | ? | 2% | .
COc1ccc(OC)c(Nc2nc(N)nc(CSc3nnc(-c4ccncc4)o3)n2)c1 | . | . | . | . | -10% | .
CC(C)=CC(=O)Nc1nnc(-c2ccccc2C)s1 | -16% | 5% | 110% | -3% | -24% | 2%
Cn1cccc1-c1cc(C(=O)N/N=C/C=C/c2ccccc2)[nH]n1 | -5% | -6% | ? | ? | 10µM* | ?
COc1cccc(C(C)(O)c2nc(-c3csc4ccccc34)cs2)c1 (stereo not given) | . | -9% | . | . | . | .
COc1c2c(c(CCC(=O)O)c3c1C=CC(C)(C)O3)OC(C)(C)C=C2 | 18µM* | -16% | ? | -29% | . | .
Cn1cc(C(=O)C(=O)N2CCOCC2)c2ccccc21 | 12% | 10% | -3% | -16% | 8% | .
SMILES | POLH inh | WRN inhibitor | Pol iota inh | POLK inh | POLB inh | L3MBTL1 inh
Cc1cc(C(F)(F)F)c2c(n1)sc1c(O)cc(=O)[nH]c12 | -14% | -7%[57.1 µM] | 3.2µM* | 71µM* | -10% | .
CCCn1c(NCc2ccco2)nc2c1c(=O)n(C)c(=O)n2C | ? | -9%[57.1 µM] | ? | ? | 22µM* | ?
COc1ccc2cc(CN(CCCN3CCOCC3)Cc3nnnn3C3CCCC3)c(=O)[nH]c2c1 | 6% | 0% | 6% | 2%[60.1 µM] | -1% | -9%
Cc1ccc(NC(=O)CSc2nc(NS(=O)(=O)c3ccccc3)cc(=O)[nH]2)cc1 | 22µM* | 50µM* | ? | 22µM* | 22µM* | .
CN(C)C(=O)C1Cc2ccccc2CN1S(=O)(=O)c1ccc(F)cc1 (stereo not given) | -1% | 0% | -6% | 2% | -1% | 2%
C/C(N)=C(/C#N)C(=O)CSc1nnc(Nc2ccccc2)s1 | -2% | -11% | 23% | -6% | 9% | 3%
Cc1nc2ccn(Cc3cccs3)c(=O)c2cc1C(=O)NCc1ccc(Br)cc1 | -2% | . | ? | -1% | -12% | .
CC(C)OC(=O)c1ccc(NCc2cc(O)ccc2O)cc1 | -24% | -11% | -2% | -19% | . | .
Cc1cc2oc(C(=O)Nc3ccc(S(=O)(=O)Nc4ncccn4)cc3)c(C)c2cc1Cl | 1% | -19% | 9% | -17% | -2% | .
O=C(CNc1ccc(F)cc1)N/N=C/c1c(O)ccc2ccccc12 | -23% | -5% | 27% | -8% | -10% | .
CN1N=C(C(C)(C)C)CC1=O | -14% | -1%[11.6 µM] | 4µM* | 3% | 4% | ?
CCCCc1ccc(N/C(N)=N/c2nc(C)cc(C)n2)cc1 | -18% | 5% | 15% | 6% | 10% | -1%
Nc1ccc(Oc2ncccn2)cc1 | 40µM* | -6% | ? | -8% | 4% | .
COC(=O)/C=c1/s/c(=C(\C#N)C(=O)NCc2ccco2)n(-c2ccccc2)c1=O | ? | -8%[11.6 µM] | 89µM* | -10% | 18% | -8%
COc1cc(-c2noc(-c3ccc(NCc4ccccc4)c([N+](=O)[O-])c3)n2)cc(OC)c1OC | -16% | . | -8% | -15% | 45µM* | .
CCOc1ccc2c(=O)c(Oc3ccccc3OCC)coc2c1 | -6% | 5% | 89µM* | -14% | -17% | .
COc1ccccc1/C=N\Nc1ccccc1[N+](=O)[O-] | -9% | -20% | 87% | 0% | 10% | -27%
